Menin MLL FP TR – inhibitors of human menin-MLL interaction, mutant MLL peptide; O00255; Menin + Texas Red MLL mutant peptide, fluorescence polarization; Potency, µM (top dose mostly 61.6 µM), for the others: at the highest dose FP activity change, negative = inhibition, usual class: inhibitors; 0.23% of 270,000 active; AID 1768; active means well fitted inhibition curve with a large enough effect in the polarisation, with a control signal flat, not every such curve was filed as active; inconclusive means small, poorly fitted or top-dose-only effect, or effect the other way, or a change in a side signal; inactive means no such curve, though single readings can be large or run the other way; the % refers to the polarisation; further: potency means the concentration at half of the fitted maximal effect; % of control where 0% means no effect
MLL CXXC-DNA inh – inhibitors of human MLL CXXC domain-DNA interaction | Q03164 | 0.037% of 290,000 active | Potency, µM (top dose mostly 115 µM), inactives show at the highest dose activity change, negative = inhibition, usual class: inhibitors | AID 2662 | MLL-CXXC / FITC-HOXA9 DNA fluorescence polarization; active means well fitted inhibition curve with a large enough effect in the polarisation, with a control signal flat, not every such curve was filed as active; inconclusive means small, poorly fitted or top-dose-only effect, or effect the other way, or a change in a side signal; inactive means no such curve, though single readings can be large or run the other way; the % refers to the polarisation; further: potency means the concentration at half of the fitted maximal effect
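Steps: dispense CXXC domain solution (7 uM) → pin compounds or unlabeled HOX-A9 DNA control → 5 min ambient → add FLSN-HOX-A9 solution (50 nM) → spin → 30 min ambient → fluorescence polarization. Tris pH 7.5/NaCl/DTT/BSA buffer.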
MBNL1 CUG block – MBNL1-poly(CUG) RNA binding inhibition. 0.036% of 280,000 active. AID 2675. TR-FRET MBNL1-His/biotin-(CUG)12 binding, 665/545 ratio. Potency, µM (highest dose often 57.5 µM), for the others: top-dose activity change, negative = inhibition, hits mostly inhibitors; active means well fitted inhibition curve with a large enough effect in the signal ratio, with a control signal flat, not every such curve was filed as active; inconclusive means small, poorly fitted or top-dose-only effect, or effect the other way, or a change in a side signal; inactive means no such curve, though single readings can be large or run the other way; the % refers to the signal ratio; further: potency means the concentration at half of the fitted maximal effect; on the % scale 0 is the no-effect control and ±100 the full control effect
Target sequence (Q9NR56 whole entry, looked up): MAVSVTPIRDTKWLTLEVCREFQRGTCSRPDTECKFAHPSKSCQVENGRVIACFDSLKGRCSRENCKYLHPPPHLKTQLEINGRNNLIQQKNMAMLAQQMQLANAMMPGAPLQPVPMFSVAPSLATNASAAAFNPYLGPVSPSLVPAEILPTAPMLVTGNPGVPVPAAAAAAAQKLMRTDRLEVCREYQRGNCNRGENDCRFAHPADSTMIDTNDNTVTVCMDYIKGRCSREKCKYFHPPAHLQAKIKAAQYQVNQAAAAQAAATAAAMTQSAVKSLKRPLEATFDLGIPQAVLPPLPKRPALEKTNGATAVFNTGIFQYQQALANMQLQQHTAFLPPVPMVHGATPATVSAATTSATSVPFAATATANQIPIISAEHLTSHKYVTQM
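Compounds (final 92 nM to 58 uM) are added to His-tagged MBNL1 and biotin-(CUG)12, then terbium anti-His antibody and streptavidin-XL665 (5 nM final). After 60 min at room temperature, the 665/545 nm ratio is read.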
ASM inhibitor – blocks human secretory acid sphingomyelinase; placental ASM, HMU-PC fluorogenic substrate, 60 min; 0.006% of 340,000 active; Potency, µM (highest dose often 57.5 µM), inactives show at the highest dose activity change, negative = inhibition, most hits filed as inhibitors; P17405; active means well fitted inhibition curve with a large enough effect; inconclusive means small, poorly fitted or top-dose-only effect; inactive means no such curve, though single readings can be large or run the other way; further: potency means the concentration at half of the fitted maximal effect
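Human placenta-derived ASM preincubated with compound 10 min at room temperature, then reacted with 9 uM (final) fluorogenic HMU-PC substrate for 60 min at 37 C. Stop solution raises pH to 10; fluorescence read at Ex 386/Em 447 nm.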
pAkt inh – blocks phosphorylation of Akt | Neuro2A IGF-stimulated pAkt S473 HTRF, 20 min; stronger effect = lower value | activity change, % for hits at 50 µM | 0.32% of 360,000 active | AID 651550; in the data active means activity change below about -80%; inconclusive means mostly about -51% to -80%; further: on the % scale 0 is the no-effect control and ±100 the full control effect
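Neuro2A cells in DMEM with 0.5% FBS, overnight at 37 deg C, given compound at single 50 µM final, then IGF (6 nM final) for 20 min at 37 deg C. Lysed; phospho-Akt Ser473 by HTRF after 24 h, 665/615 ratio.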
Menin-MLL FL inh – inhibitors of human menin-MLL interaction, wild-type MLL peptide; 290,000 tested, under 10 active; Fluorescence polarization, fluorescein-MLL peptide displacement from menin; AID 1766; FP activity change, % at 61.4 µM; active means well fitted curve in the direction sought with a large enough effect in the polarisation, not every such curve was filed as active; inconclusive means small, poorly fitted or top-dose-only effect, or effect the other way, or a change in a side signal; inactive means no such curve, though single readings can be large or run the other way; the % refers to the polarisation; further: % of control where 0% means no effect
* = called active by the depositor; i = inactive; ? = inconclusive; . = not tested or not shown; [ ] = dose if it differs, or a comment. Compounds with a hit are over-represented: about 0.45% of the library has one in this group of screens.

SMILES	Menin MLL FP TR	MLL CXXC-DNA inh	MBNL1 CUG block	ASM inhibitor	pAkt inh	Menin-MLL FL inh
Nc1nonc1-c1noc(CCCOc2ccc(Cl)cc2Cl)n1	15%	4%	-3%	4%	i	0
COc1ccccc1-n1cnnc1SCC(=O)NCc1cccs1	-1%	-1%	-6%	4%	-111%*	1
CCOC(=O)N1CCN(S(=O)(=O)c2ccc(OCC)c(C)c2)CC1	-30%	-7%	-3%	0%	i	0
CC(=O)Nc1ccc(S(=O)(=O)N2CCC(n3cnc4cc(F)ccc43)CC2)cc1	-4%	33%	-7%	-1%	-106%*	-1
O=C(Nc1cccc(-c2csc(Nc3ccccc3)n2)c1)c1ccccc1	.	5%	2%	-13%	i	3
CC1SC(c2ccccc2Cl)NC1=O (stereo not drawn)	2%	8%	-5%	-4%	i	3
CCCCC(=O)Nc1nnc(-c2ccc(OC)cc2)s1	9%	-5%	14%	10%	i	0
O=C1NC[C@H](CCCCN2C[C@H](Cc3ccc(O)cc3)N(CCC3CCCCC3)C(=O)C2=O)N(CCc2ccccc2)C1=O	.	.	.	.	i	.
Cc1cc2[nH]c(=O)c(=O)[nH]c2cc1S(=O)(=O)N1CCN(c2cccc(Cl)c2)CC1	43%	.	1%	20µM*	i	-1
COc1ccc(N2C(=O)CC(N3CCOCC3)C2=O)cc1 (stereo not drawn)	12%	1%	2%	4%	-110%*	7
COc1ccc([C@H]2N[C@]3(CCCN(Cc4ccc(C(F)(F)F)cc4)C3=O)[C@H]3C(=O)N(C)C(=O)[C@@H]23)cc1	.	.	.	.	i	.
Cc1ccc(NC(=O)COC(=O)[C@H](C)NC(=O)c2ccccc2)cc1S(=O)(=O)N1CCOCC1	.	5%	11%	0%	i	1
Cc1ccc(C(C)C)c(Oc2nnnn2-c2ccccc2)c1	19%	-3%	1%	-1%	i	0
COc1cc(NC(=O)CSc2nc(=O)n(CCN3CCOCC3)c3c2CCC3)cc(OC)c1	.	.	.	2%	i	.
C/C=C(\C)CN1CCN(c2cccc(C)c2C)CC1	-2%	1%	-2%	6%	i	-4
Cc1ccccc1NC(=O)C(C)OC(=O)c1ccccc1C(=O)N(C)c1ccccc1 (stereo not drawn)	.	.	.	-2%	i	.
O=C(O)CCCC(=O)Nc1nc(-c2ccccc2)cs1	3%	0%	-6%	1%	i	-1
Cc1ccc(NC(=O)CC2CS(=O)(=O)CC2CC(=O)Nc2ccc(C)c(C)c2)cc1C (stereo not drawn)	24%	21%	-4%	-1%	-121%*	8
CCn1nnc(NC(=O)c2cccnc2)n1	18%	-7%	9%	2%	i	2
C1=C(c2ccccc2)Nc2nnnn2C1c1cccs1 (stereo not drawn)	?	?	-2%	8%	-111%*	2
CCc1nnc(NC(=O)Nc2ccc(Cl)cc2)s1	-11%	-7%	5%	3%	i	-1
O=C(O)CCCC(=O)Nc1nc(-c2ccc(F)cc2)cs1	-3%	25%	-13%	-2%	-115%*	-2
Cc1ccc2nc(-c3ccc(NC(=O)CN(c4ccccc4C)S(C)(=O)=O)cc3)sc2c1	-18%	30%	0%	131%	-107%*	1
CCN1CCN(S(=O)(=O)c2ccc(Cl)c(C(=O)Nc3ccc(OC(F)F)cc3)c2)CC1	.	18%	1%	0%	i	.
CCCCNC(=O)Cn1cnc2c(cnn2-c2ccc(C)c(C)c2)c1=O	-2%	-17%	6%	1%	-84%*	6
SMILES	Menin MLL FP TR	MLL CXXC-DNA inh	MBNL1 CUG block	ASM inhibitor	pAkt inh	Menin-MLL FL inh
CC(C)n1cc(/C=C2/SC(=O)N(CC(=O)Nc3ccc4c(c3)OCO4)C2=O)c2ccccc21	7.9µM*	14%	-9%	11%	.	2
CCN(CC)CCCN1C(=O)C(O)=C(C(=O)c2cc3cccc(OC)c3o2)C1c1ccncc1 (stereo not drawn)	20%	-5%	?	-1%	-90%*	4
COc1ccc(N2C(=O)CC(Cc3ccccc3)C2=O)cc1 (stereo not drawn)	33%	-2%	-3%	2%	-89%*	1
COc1ccc(-c2cc(=O)c3ccc(F)cc3[nH]2)cc1	50µM*	.	.	.	.	-5[94.6 µM]
CCOc1ccc2nc3c(cc2c1)CN(CCOC)C(=NC)S3	3%	-2%	-5%	1%	-88%*	-2
Cc1ccc(-c2cc(NC(=O)c3ccccc3[N+](=O)[O-])n[nH]2)cc1	?	-4%	?	-5%	i	-4
CCOC(=O)C[n+]1c(C)ccc2c1CCC2	7%	-5%	-1%	0%	-109%*	4
Cc1ccc2nc(NC(=O)c3cccc(-c4cc5ccccc5oc4=O)c3)sc2c1	22µM*	13%	-8%	9%	i	0
S=c1[nH]nc(COc2ccccc2)n1Cc1ccccc1	-7%	0%	-8%	1%	i	4
O=C1c2ccsc2SCCN1Cc1ccc(Cl)cc1	1%	-1%	3%	2%	-124%*	7
CS(=O)(=O)NCCSCc1ccc(Cl)cc1	1%	-5%	-7%	-1%	-108%*	3
O=C(Nc1ccc(F)cc1)C(c1ccccc1)N1CCN(CC(=O)N2CCOCC2)CC1 (stereo not drawn)	.	.	.	-5%	i	.
COc1ccc(C(CNC(=O)CNC(=O)c2cc(OC)c(OC)c(OC)c2)N2CCOCC2)cc1 (stereo not drawn)	.	.	.	-2%	i	.
COc1ccc(-c2nnc(SC(C)C(=O)NNC(=O)c3ccc(C)cc3)o2)cc1 (stereo not drawn)	-2%	20%	?	-1%	i	1
COc1ccc(N/C=C/C(=O)C(C)(C)C)cc1	13%	-2%	0%	4%	i	1
O=C(CSc1ccc2c(c1)OCCO2)NCCN1C(=O)CSC1=O	-1%	1%	-20%	1%	-109%*	4
CC1c2ccsc2CCN1S(=O)(=O)c1ccccc1 (stereo not drawn)	.	34%	-18%	-1%	i	5
NS(=O)(=O)c1ccc2ccccc2c1	.	-15%	-5%	-5%	i	1
Cc1nn(C)c(C)c1CN(C)C(=O)C1(C)CC1(Br)Br (stereo not drawn)	2%	12%	-7%	-2%	i	6
COc1ccc(CC(=O)Nc2cccc(-c3nnc(-c4ccccc4)o3)c2)cc1OC	?	13%	5%	?	i	8
Oc1ccc(Cl)cc1C1=NNC(c2cc(Br)cc3c2OCOC3)C1 (stereo not drawn)	10µM*	4%	49%	0%	i	14

Assay outcomes (PubChem)
